aSyn 5UTR act: Activators via SNCA 5'UTR binding, MLPCN. alpha-synuclein 5'UTR reporter, activators screen. activity score, % (tested at 7.5 µM), hits read low. actives 7.1% (n = 300,000). AID 1814, 2009; in the data active = activity score below about -60%
* = called active by the depositor. A selection follows.

SMILES	aSyn 5UTR act
Cc1[nH]c2ccccc2c1C(=O)/C=C\c1ccccc1Cl	-313.7*
Cc1ccc(NC(=O)COC(=O)COc2ccc(Cl)cc2C)c([N+](=O)[O-])c1	-65.4*
Cc1cc(N2CCN(c3ccc(F)cc3)CC2)nc2cc(O)ccc12	-66.1*
Cc1sc2ncnc(Sc3ccccc3C(=O)Nc3ccc(Br)cc3)c2c1C	-86.3*
Oc1ccc(Cl)cc1-c1cc(-c2ccccc2Cl)[nH]n1	-158.3*
Cc1ccc(NC(=O)CSCc2ccco2)cc1	-129.7*
CSC1=NC(C)(C)CC2(C)Nc3ccccc3N12 (stereo not drawn)	-87.8*
Cc1cccc(-c2cnn(-c3ccccc3)c2N)c1	-128.6*
Cc1ccc(-c2nnc(SCC#CCOC(=O)c3ccco3)o2)cc1	-66.3*
N/C(=N\OC(=O)c1ccc2c(c1)OCO2)c1ccncc1	-101.7*
CSc1nc(N)nc(SCC(=O)c2ccccc2)c1C#N	-76.0*
COc1ccc(C=C(c2nc3ccccc3s2)c2nc3ccccc3s2)cc1O	-281.1*
Cc1ccc(NC(=O)CC2SCCNC2=O)cc1Cl (stereo not drawn)	-142.8*
CCOC(=O)c1cc2ccc3ccccc3c2s1	-169.3*
CCOC(=O)c1ccc(N/C=C2\CCCCC2=O)cc1	-127.1*
COc1ccc(O)c(-c2cc(-c3cccc(Br)c3)n[nH]2)c1	-131.9*
CCCCS/C(N)=N/N=C/c1ccccc1O	-153.4*
O=C(Nc1ccccc1O)c1ccccc1O	-133.4*
O=C(NNC(=S)Nc1ccccc1)Nc1ccccc1	-92.1*
C/C(=N\n1nnnc1Nc1ccccc1)c1ccc(N)cc1	-124.1*
O=c1c2c3c(sc2nc2n1CCCCC2)CCCC3	-123.9*
COc1ccc(NC(=O)c2ccco2)c(OC)c1	-128.3*
COc1ccc(Nc2n[nH]c(C)c2[N+](=O)[O-])cc1	-102.4*
Cc1csc(SCC(=O)Nc2sccc2C(N)=O)n1	-109.6*
CC[C@H](CO)Nc1nc(Nc2cccc(Cl)c2)c2ncn(C(C)C)c2n1	57.0
SMILES	aSyn 5UTR act
O=C(NCc1ccco1)c1cc(-c2ccc(Cl)cc2)on1	-130.1*
CCCCNC(=O)c1cc(-c2ccc(F)cc2)on1	-591.7*
COc1ccc(NS(=O)(=O)c2ccc(SC)cc2)c(OC)c1	-66.4*
CN(C)c1ccc(NC(=O)CCCc2ccccc2)cc1	-119.6*
CCC(C)(C)C1CCC(=NNC(=O)c2ccoc2C)CC1 (stereo not drawn)	-111.8*
COc1ccc2oc(C(=O)OCC(=O)NCCN3C(=O)CSC3=O)c(C)c2c1	-70.5*
COc1ccc(OC)c(Cc2nnc(CCC(=O)N3CCN(C4CCCC4)CC3)o2)c1	-74.0*
CC(C)(C)c1cc(NC(=O)c2cccnc2)no1	-102.0*
O=C(NC1CC1)C1CCN(c2nc3ccccc3s2)CC1	-86.3*
CC(=O)c1cccc(OCc2cc(C(=O)N3CCSCC3)no2)c1	-151.6*
COc1cccc(NC(=O)c2cc3ccccc3cc2OC)c1	-150.9*
Cn1c(=N)n(CC(=O)c2ccc(Cl)c(Cl)c2)c2ccccc21	80.8
COc1ccc(NCN2C(=O)C3C4C=CC(C4)C3C2=O)cc1 (stereo not drawn)	-66.6*
CCc1nnc(NC(=O)c2csc3c2CCC(C)C3)s1 (stereo not drawn)	-67.4*
Fc1ccc(/C=C\c2nccc3c2[nH]c2ccccc23)cc1	-139.3*
CCOc1ccc(-c2nc(CSCC(=O)N3CCN(c4cccc(OC)c4)CC3)c(C)o2)cc1	68.5
CCOC(=O)c1ccc(Nc2nnc(C)c3ccccc23)cc1	-104.3*
COc1cc(C2C=C(Nc3ccccc3)C(=O)N2c2ccccc2)ccc1O (stereo not drawn)	-72.1*
O=C(N/N=C/c1ccc(OCC(=O)N2CCCCC2)cc1)c1ccccc1O	-74.1*
O=C(Nc1cnc2ccccc2c1)c1cccc(-n2cnnn2)c1	-89.3*
Cc1ccc2c(c1)c1cccc3c1n2CCN3CCC(N)=O	-171.9*
COc1ccccc1N1CCN(/N=C/c2ccc(Cl)c([N+](=O)[O-])c2)CC1	-127.6*
Cc1ccc(C(=O)n2c(N)nc3ccccc32)cc1	81.1
O=C(N/N=C/c1ccccn1)c1ccc(N/N=C/c2ccccn2)cc1	-132.4*
COc1ccc(-c2nc(SCc3ccccc3)n(C(=O)c3ccco3)n2)cc1	-80.5*
SMILES	aSyn 5UTR act
COc1ccc(-c2cc(-c3ccc(OC)cc3)[nH]n2)cc1	-155.1*
Cc1cccn2c(=O)c3cc(C(=O)NCCN4CCOCC4)c(=N)n(CCc4ccccc4)c3nc12	-128.5*
CCc1ccccc1NC(=O)CN(C)C(=O)Cn1ncc(Cl)c(Cl)c1=O	-62.6*
CCCn1nnc(NC(=O)c2cccc(Cl)c2)n1	-64.4*
O=C(/C=C/N1CCOCC1)c1coc2ccccc12	-104.2*
CCn1c2ccccc2c2cc(NC(=O)N3CCOCC3)ccc21	-83.9*
Cc1ccc(NC(=O)CSc2ccccc2NC(=O)c2ccccc2)cc1Cl	-78.3*
CN(Cc1cn[nH]c1-c1ccc(-c2ccccc2)cc1)CC1CCOCC1	-93.1*
CCOC(=O)COn1c(=O)c(-c2ccc(C)cc2)[n+]([O-])c2ccccc21	-135.9*
Fc1ccc(-n2nnc(-c3cnc4ccccc4c3)n2)cc1	93.8
COc1ccc(Nc2nc3ccc(OC)cc3s2)cc1	-119.7*
O=C1C(Cl)=C(N2CCOCC2)C(=O)N1CCc1ccccc1	-211.9*
Cc1ccccc1-c1nc2cc(NC(=O)C3CC3)ccc2o1	-150.0*
O=C(Nc1ccccc1C(=O)Nc1ccc2c(c1)OCO2)c1ccco1	-73.7*
CCC(=O)Nc1ccc(C(=O)OCc2ccccc2Cl)cc1	-167.9*
Cc1occc1C(=O)N/N=C/C(Br)=C/c1ccccc1	-219.2*
COc1ccc(-c2cc(-c3cc(C)ccc3O)[nH]n2)cc1	-248.7*
CCCNC(=O)C1CC(=O)N(c2ccc(OCc3ccc(F)cc3)cc2)C1 (stereo not drawn)	-92.1*
COc1ccc(NC(=O)c2cc(C)nn2-c2ccccc2)cc1	-73.3*
CCOc1ccc(NC(=O)C(C)Oc2ccccc2C(=O)Nc2ccc(C)c(Cl)c2)cc1 (stereo not drawn)	-126.2*
Cn1c(=O)c(C(=O)NCc2ccccc2Cl)c(O)c2ccccc21	-78.0*
CCCOC(=O)c1ccc(NC(=O)c2cnccn2)cc1	-104.0*
O=C(NNC(=O)c1ccccc1OCc1ccc(F)cc1)c1ccccc1O	67.5
Cc1onc(-c2ccccc2)c1C(=O)NC(=S)NNC(=O)c1ccccc1O	62.6
O=c1c(Cl)c(Cl)cnn1Cc1nnc(-c2ccccc2Br)o1	-66.1*
SMILES	aSyn 5UTR act
Cc1ccc(OCC(=O)c2cc(C)n(CC(F)(F)F)c2C)c([N+](=O)[O-])n1	-72.3*
O=c1cnnc(N/N=C/c2ccccn2)[nH]1	74.8
Cn1cc(Cl)c(C(=O)Nc2nc3ccc(Cl)cc3s2)n1	-197.0*
Cc1ccc2oc(C(=O)N3CCCCCC3)c(C)c2c1	-77.8*
O=C(NCCCc1ccccc1)c1cnc2n(c1=O)CCS2	-125.2*
Cn1c2ccccc2c(=O)c2ccc(C#Cc3ccccn3)cc21	-137.2*
Cc1nc(NC(=O)c2oc3ccccc3c2C)sc1C(=O)N(C)C	-192.5*
CC(C)(C)OC(=O)N/N=C\c1ccc(OC(=O)c2ccco2)cc1	-84.4*
CCOc1ccc(/C=C2\SC(=S)N(CCC(=O)O)C2=O)cc1	114.6
O=C(CCN1C(=O)/C(=C/c2ccccc2)SC1=S)N1CCCCCC1	-62.4*
O=c1sc2ccccc2n1CCCOc1ccccc1	-137.0*
O=C(Nc1ccon1)c1cc2c(s1)CCCC2	-113.3*

Screens deposited in PubChem BioAssay by Broad Institute.
